{
  "source": "PubChem BioAssay AID602144",
  "about": "(Vanderbilt Specialized Chemistry Center, 2011)",
  "note": "Activity calls are given as the source filed them. No stated cut-off is given here; in the data, active means remaining activity below about 50%; inactive means the rest.",
  "data": [
    {"molecular_target": "Phospholipase D1 (Homo sapiens) (UniProt Q13393)", "test": "PLD1 inhibitors in cells, Calu-1 cells, single concentration (AID 602144);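 further: tested at 200 nM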", "details": "cellular PLD1 activity, stronger effect = lower value", "values": [
      {"smiles": "O=C(NCCN1CCC(n2c(=O)[nH]c3ccccc32)CC1)NC(c1ccccc1)c1ccccc1", "remaining activity": "146% (inactive)"},
      {"smiles": "C[C@@H](CN1CCC(n2c(=O)[nH]c3ccccc32)CC1)NC(=O)c1cc2ccccc2s1", "remaining activity": "28% (active)"},
      {"smiles": "COc1ccc2c(c1)c(CC(=O)NCCN1CCC(n3c(=O)[nH]c4ccccc43)CC1)c(C)n2C(=O)c1ccc(Cl)cc1", "remaining activity": "98.1% (inactive)"},
      {"smiles": "O=C(NCCN1CCC(n2c(=O)[nH]c3ccccc32)CC1)c1cc2ccccc2c2c1ccc1ccccc12", "remaining activity": "102% (inactive)"},
      {"smiles": "O=C(NCCN1CCC2(C=Cc3ccccc32)CC1)[C@H]1C[C@@H]1c1ccccc1", "remaining activity": "107% (inactive)"},
      {"smiles": "O=C(NCCN1CCC(n2c(=O)[nH]c3ccc(F)cc32)CC1)c1ccc(Cl)c(Cl)c1", "remaining activity": "0% (active)"},
      {"smiles": "O=C(NCCN1CCC(n2c(=O)[nH]c3ccccc32)CC1)c1ccccc1-c1ccccc1", "remaining activity": "92.1% (inactive)"},
      {"smiles": "COc1cccc(N2CCN(CCNC(=O)c3ccc(C(F)(F)F)cc3)CC2)c1", "remaining activity": "102% (inactive)"},
      {"smiles": "O=C(NCCN1CCC(n2c(=O)[nH]c3cc(I)ccc32)CC1)C1CC1c1ccccc1", "note": "(stereo not drawn)", "remaining activity": "16.1% (active)"},
      {"smiles": "O=C(NCCN1CCC(n2c(=O)[nH]c3ccccc32)CC1)c1cnccn1", "remaining activity": "76.7% (inactive)"},
      {"smiles": "COc1ccc(S(=O)(=O)NCCN2CCC(n3c(=O)[nH]c4ccccc43)CC2)cc1", "remaining activity": "140% (inactive)"},
      {"smiles": "C[C@@H](CN1CC=C(n2c(=O)[nH]c3ccccc32)CC1)NC(=O)[C@H]1C[C@@H]1c1ccccc1", "remaining activity": "15.7% (active)"},
      {"smiles": "C[C@H](CN1CCC(n2nnc3ccccc32)CC1)NC(=O)c1cnc2ccccc2c1", "remaining activity": "38.2% (active)"}
    ]}
  ]
}
